Assay results taken from PubChem BioAssay (NCI).
Compounds without any hit were thinned out: in the full panel of roughly 79,000, 15% have a hit. Activity calls are given as the source filed them. Cut-off read from the data, not from the text of the source: active = growth inhibition above about 70%; inactive = the rest.

Columns and labels:
[1] = NCI Yeast Anticancer Drug Screen. Data for the mec2-1 strain (AID 157); details: S. cerevisiae mec2-1 strain, active compounds read high
Method in brief: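 Strain: mec2-1 (DNA repair/cell cycle alteration). Compound exposure, then growth measured; inhibition expressed relative to vehicle.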

[2] = NCI Yeast Anticancer Drug Screen. Data for the rad14 strain (AID 159);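 note: 0% = growth of vehicle-treated control cultures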; details: S. cerevisiae rad14 strain growth inhibition, active compounds read high
Method in brief: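 Inhibition of growth is reported for a repair-deficient yeast mutant following compound treatment, calculated relative to cultures that received vehicle.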

[3] = NCI Yeast Anticancer Drug Screen. Data for the sgs1 mgt1 strain (AID 161);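 note: 0% = growth of cultures given vehicle only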; details: S. cerevisiae sgs1 mgt1 strain, active compounds read high
Method in brief: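 Mutant yeast exposed to compound; growth scored against vehicle-only wells.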

[4] = NCI Yeast Anticancer Drug Screen. Data for the CLN2oe strain (AID 163);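 note: 0% = growth of vehicle-only control cultures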; details: S. cerevisiae CLN2oe strain, active compounds read high
Method in brief: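 Growth of a genetically modified yeast strain is measured after compound exposure and compared with cultures given vehicle alone.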

[5] = NCI Yeast Anticancer Drug Screen. Data for the cln2 rad14 strain (AID 165);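 note: 0% = growth equal to vehicle treated cultures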; details: S. cerevisiae cln2 rad14 strain, active compounds read high
Method in brief: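 Compounds are applied to the cln2 rad14 yeast strain, and growth is then compared with that of vehicle-treated cultures to give inhibition.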

[6] = NCI Yeast Anticancer Drug Screen. Data for the bub3 strain (AID 167); details: S. cerevisiae bub3 mutant strain, active compounds read high
Method in brief: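 Mutant yeast screening strain plus compound; vehicle-treated cultures serve as the 0% inhibition reference.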

[7] = NCI Yeast Anticancer Drug Screen. Data for the wt2 strain (AID 169); details: S. cerevisiae wt2 strain growth inhibition, active compounds read high
Method in brief: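 This strain belongs to a panel of yeast strains with defined genetic alterations in DNA damage repair or cell cycle control. Compounds are applied, and growth inhibition is measured against vehicle-treated cultures.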

[8] = NCI Yeast Anticancer Drug Screen. Data for the mlh1 strain (AID 171);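 note: 0% = growth of vehicle-treated control cultures of the same strain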; details: S. cerevisiae mlh1 strain growth inhibition, active compounds read high
Method in brief: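 Growth of the mutant yeast strain after compound exposure, expressed as inhibition relative to vehicle-only controls.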

[9] = NCI Yeast Anticancer Drug Screen. Data for the sgs1 strain (AID 173);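 note: 0% = growth of vehicle-only control cultures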; details: S. cerevisiae sgs1 mutant, active compounds read high
Method in brief: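 Growth of a yeast strain bearing a defined genetic alteration is measured after compound treatment. Inhibition is expressed relative to vehicle-only controls.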

[10] = NCI Yeast Anticancer Drug Screen. Data for the mlh1 rad18 strain (AID 175); details: S. cerevisiae mlh1 rad18 strain growth inhibition, active compounds read high
Method in brief: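 Read-out is yeast growth inhibition, calculated against vehicle-only controls. The compound was applied to a strain engineered with DNA damage repair alterations.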

[11] = NCI Yeast Anticancer Drug Screen. Data for the rad18 strain (AID 177); details: S. cerevisiae rad18 mutant growth inhibition, active compounds read high
Method in brief: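 Growth of the mutant yeast strain after compound exposure, normalised to vehicle-only cultures.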

[12] = NCI Yeast Anticancer Drug Screen. Data for the rad52 strain (AID 147);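 note: 0% = growth of vehicle-treated control cultures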; details: S. cerevisiae rad52 mutant growth inhibition, active compounds read high
Method in brief: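 Compounds are applied to a genetically defined yeast strain lacking normal DNA damage repair, and inhibition of growth is expressed relative to cultures given vehicle only.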

[13] = NCI Yeast Anticancer Drug Screen. Data for the wt1 strain (AID 149);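 note: 0% = growth of vehicle-treated wt1 cultures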; details: S. cerevisiae wt1 strain (SPY 50644) growth inhibition, active compounds read high
Method in brief: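 Each compound is tested on wt1 yeast and the loss of growth versus vehicle gives the inhibition value.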

[14] = NCI Yeast Anticancer Drug Screen. Data for the rad50EPP+ strain (AID 151);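 note: 0% = growth of vehicle-treated control cultures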; details: S. cerevisiae rad50 mutant strain, active compounds read high
Method in brief: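 Compounds were applied to the rad50EPP+ yeast strain, which bears a defined DNA repair alteration, and growth inhibition was determined relative to vehicle-treated cultures.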

[15] = NCI Yeast Anticancer Drug Screen. Data for the mgt1 strain (AID 153); details: S. cerevisiae mgt1 mutant growth inhibition, active compounds read high
Method in brief: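 Strain: mgt1 yeast, one of a set carrying defined DNA damage repair or cell cycle control alterations. Compound-treated growth compared with vehicle.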

[16] = NCI Yeast Anticancer Drug Screen. Data for the rad50 strain (AID 155);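 note: 0% = growth of vehicle-only cultures of the same strain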; details: S. cerevisiae rad50 strain growth inhibition, active compounds read high
Method in brief: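 Vehicle-treated cultures provide the reference for the growth inhibition reported for compound-exposed, repair-deficient yeast.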

[17] = at 5.0 µM (retest, dose inferred, filed as 0.5)
[18] = at 50.0 µM (retest, dose inferred, filed as 5.0)

Measured: growth inhibition

CCC[CH2][Sn]([CH2]CCC)([CH2]CCC)/[C](=C/[Si](C)(C)c1ccccc1)c1ccc2c(c1)OCO2
inactive: [1]; [17] 27% | [1]; [18] 27% | [2]; at 1.2 µM 1% | [2]; at 3.7 µM 24% | [4]; at 1.2 µM -5% | [4]; at 3.7 µM 4% | [5]; [17] 7% | [5]; [18] 7% | [6]; at 1.2 µM -2% | [6]; at 3.7 µM 10% | [6]; [17] 14% | [6]; [18] 14% | [7]; at 1.2 µM 0% | [7]; at 3.7 µM 35% | [8]; at 1.2 µM 7% | [8]; at 3.7 µM 47% | [9]; at 1.2 µM 1% | [9]; at 3.7 µM 44% | [10]; [17] 44% | [10]; [18] 44% | [11]; at 1.2 µM 25%
active: [1]; at 11.0 µM 94% | [1]; at 33.0 µM 92% | [1]; at 50.0 µM 93.7% | [1]; at 100.0 µM 91% | [2]; at 11.0 µM 95% | [2]; at 33.0 µM 93% | [2]; at 100.0 µM 93% | [3]; [17] 75% | [3]; [18] 75% | [3]; at 50.0 µM 91.8% | [4]; at 11.0 µM 92% | [4]; at 33.0 µM 89% | [4]; at 100.0 µM 84% | [5]; at 50.0 µM 91.3% | [6]; at 11.0 µM 93% | [6]; at 33.0 µM 89% | [6]; at 50.0 µM 92% | [6]; at 100.0 µM 89% | [7]; at 11.0 µM 95% | [7]; at 33.0 µM 92% | [7]; at 100.0 µM 93% | [8]; at 11.0 µM 93% | [8]; at 33.0 µM 92% | [8]; at 100.0 µM 91% | [9]; at 11.0 µM 94% | [9]; at 33.0 µM 90% | [9]; at 100.0 µM 90% | [10]; at 50.0 µM 89% | [11]; at 3.7 µM 82% | [11]; at 11.0 µM 92% | [11]; at 33.0 µM 86% | [11]; at 100.0 µM 88%

CCOC(=S)SSSC(=S)OCC
active: [12]; at 11.0 µM 70% | [12]; at 33.0 µM 97% | [12]; at 100.0 µM 99% | [13]; at 33.0 µM 88% | [13]; at 100.0 µM 99% | [14]; at 11.0 µM 93% | [14]; at 33.0 µM 99% | [14]; at 100.0 µM 99% | [15]; at 33.0 µM 96% | [16]; at 11.0 µM 76% | [16]; at 33.0 µM 99% | [16]; [18] 99% | [16]; at 100.0 µM 99% | [1]; [17] 87% | [1]; at 33.0 µM 91% | [1]; [18] 100% | [1]; at 100.0 µM 99% | [2]; at 33.0 µM 96% | [2]; at 100.0 µM 99% | [3]; [18] 99% | [4]; at 100.0 µM 95% | [5]; [18] 92% | [6]; at 33.0 µM 95% | [6]; [18] 99% | [6]; at 100.0 µM 99% | [7]; at 33.0 µM 95% | [7]; at 100.0 µM 99% | [8]; at 33.0 µM 95% | [8]; at 100.0 µM 99% | [9]; at 33.0 µM 98% | [9]; at 100.0 µM 99% | [10]; [18] 99% | [11]; at 33.0 µM 98% | [11]; at 100.0 µM 99%
inactive: [12]; at 1.2 µM 4% | [12]; at 3.7 µM 17% | [13]; at 1.2 µM -3% | [13]; at 3.7 µM 3% | [13]; at 11.0 µM 31% | [14]; at 1.2 µM 18% | [14]; at 3.7 µM 51% | [15]; at 1.2 µM -1% | [15]; at 3.7 µM 6% | [15]; at 11.0 µM 31% | [15]; at 100.0 µM 56% | [16]; at 1.2 µM 7% | [16]; at 3.7 µM 19% | [16]; [17] 43% | [16]; at 50.0 µM 29.6% | [1]; at 1.2 µM -6% | [1]; at 3.7 µM -5% | [1]; at 11.0 µM 20% | [1]; at 50.0 µM 19.4% | [2]; at 1.2 µM 0% | [2]; at 3.7 µM 5% | [2]; at 11.0 µM 40% | [3]; [17] 9% | [3]; at 50.0 µM 41.2% | [4]; at 1.2 µM -2% | [4]; at 3.7 µM -1% | [4]; at 11.0 µM 18% | [4]; at 33.0 µM 57% | [5]; [17] 1% | [5]; at 50.0 µM -2.7% | [6]; at 1.2 µM -5% | [6]; at 3.7 µM -4% | [6]; [17] -3% | [6]; at 11.0 µM 36% | [6]; at 50.0 µM 50.4% | [7]; at 1.2 µM -1% | [7]; at 3.7 µM 0% | [7]; at 11.0 µM 33% | [8]; at 1.2 µM 3% | [8]; at 3.7 µM 7% | [8]; at 11.0 µM 41% | [9]; at 1.2 µM 0% | [9]; at 3.7 µM 9% | [9]; at 11.0 µM 56% | [10]; [17] 55% | [10]; at 50.0 µM 27.2% | [11]; at 1.2 µM 0% | [11]; at 3.7 µM 8% | [11]; at 11.0 µM 56%

COc1cc([N+](=O)[O-])c2ncccc2c1Br
inactive: [12]; at 1.2 µM 41% | [12]; at 3.7 µM 41% | [12]; at 11.0 µM 47% | [12]; at 33.0 µM 44% | [12]; at 100.0 µM 42% | [13]; at 1.2 µM -1% | [13]; at 3.7 µM -7% | [13]; at 11.0 µM 5% | [13]; at 33.0 µM -2% | [13]; at 100.0 µM -3% | [14]; at 1.2 µM 11% | [14]; at 3.7 µM 16% | [14]; at 11.0 µM 29% | [14]; at 33.0 µM 36% | [14]; at 100.0 µM 24% | [15]; at 1.2 µM -2% | [15]; at 3.7 µM -6% | [15]; at 11.0 µM -1% | [15]; at 33.0 µM -4% | [15]; at 100.0 µM -4% | [16]; at 1.2 µM 15% | [16]; at 3.7 µM 12% | [16]; [17] 14% | [16]; at 11.0 µM 25% | [16]; at 33.0 µM 33% | [16]; [18] 32% | [16]; at 50.0 µM 32.9% | [16]; at 100.0 µM 20% | [1]; at 1.2 µM 2% | [1]; at 3.7 µM 2% | [1]; [17] 2% | [1]; at 11.0 µM 5% | [1]; at 33.0 µM -1% | [1]; [18] 16% | [1]; at 50.0 µM 9.05% | [1]; at 100.0 µM 2% | [2]; at 1.2 µM 35% | [2]; at 3.7 µM 51% | [2]; at 11.0 µM 67% | [2]; at 33.0 µM 49% | [2]; at 100.0 µM 55% | [3]; [17] 26% | [3]; [18] 41% | [3]; at 50.0 µM 25.1% | [4]; at 1.2 µM -11% | [4]; at 3.7 µM -7% | [4]; at 11.0 µM -11% | [4]; at 33.0 µM -11% | [4]; at 100.0 µM -11% | [5]; [17] 22% | [5]; [18] 57% | [6]; at 1.2 µM -15% | [6]; at 3.7 µM -14% | [6]; [17] -4% | [6]; at 11.0 µM -16% | [6]; at 33.0 µM -18% | [6]; [18] -3% | [6]; at 50.0 µM -3.7% | [6]; at 100.0 µM -18% | [7]; at 1.2 µM -12% | [7]; at 3.7 µM 0% | [7]; at 11.0 µM 5% | [7]; at 33.0 µM 4% | [7]; at 100.0 µM 9% | [8]; at 1.2 µM -10% | [8]; at 3.7 µM -5% | [8]; at 11.0 µM -3% | [8]; at 33.0 µM -3% | [8]; at 100.0 µM -4% | [9]; at 1.2 µM 41% | [9]; at 3.7 µM 32% | [9]; at 11.0 µM 42% | [9]; at 33.0 µM 42% | [9]; at 100.0 µM 38% | [10]; [17] 53% | [10]; at 50.0 µM 29.3%
active: [5]; at 50.0 µM 81.8% | [10]; [18] 77% | [11]; at 1.2 µM 91% | [11]; at 3.7 µM 93% | [11]; at 11.0 µM 93% | [11]; at 33.0 µM 93% | [11]; at 100.0 µM 91%
